About 79,000 compounds went through this panel and 15% of them were active in at least one assay; those are over-represented in the sample as a whole. Activity calls are given as the source filed them. Cut-off read from the data, not from the text of the source: active = growth inhibition above about 70%; inactive = the rest.
Key:
[1] = NCI Yeast Anticancer Drug Screen. Data for the wt2 strain (AID 169);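 note: 0% = growth of vehicle-treated yeast cultures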; details: S. cerevisiae wt2 strain growth inhibition, active compounds read high
In short: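 Steps: yeast strain treated with compound; growth recorded; inhibition calculated relative to cultures given vehicle alone.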

[2] = NCI Yeast Anticancer Drug Screen. Data for the mlh1 strain (AID 171);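 note: 0% = growth of vehicle-treated control cultures of the same strain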; details: S. cerevisiae mlh1 strain growth inhibition, active compounds read high
In short: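 Yeast screen: mutant strain plus compound, growth scored against vehicle control wells.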

[3] = NCI Yeast Anticancer Drug Screen. Data for the sgs1 strain (AID 173);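 note: 0% = growth of vehicle-only control cultures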; details: S. cerevisiae sgs1 mutant, active compounds read high
In short: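 Inhibition of yeast growth served as the measure. The mutant strain was treated with each compound, and growth was normalised to cultures receiving vehicle alone.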

[4] = NCI Yeast Anticancer Drug Screen. Data for the mlh1 rad18 strain (AID 175); details: S. cerevisiae mlh1 rad18 strain growth inhibition, active compounds read high
In short: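 Compound-treated yeast growth, normalised to vehicle controls. Strain bears defined DNA repair mutations.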

[5] = NCI Yeast Anticancer Drug Screen. Data for the rad18 strain (AID 177); details: S. cerevisiae rad18 mutant growth inhibition, active compounds read high
In short: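 Inhibition values reflect reduced yeast growth compared with vehicle-treated controls, using a strain engineered with a DNA damage repair defect.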

[6] = NCI Yeast Anticancer Drug Screen. Data for the rad52 strain (AID 147);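 note: 0% = growth of vehicle-treated control cultures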; details: S. cerevisiae rad52 mutant growth inhibition, active compounds read high
In short: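 Genetically altered yeast (DNA damage repair defect) treated with compound; inhibition calculated relative to vehicle.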

[7] = NCI Yeast Anticancer Drug Screen. Data for the wt1 strain (AID 149);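 note: 0% = growth of vehicle-treated wt1 cultures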; details: S. cerevisiae wt1 strain (SPY 50644) growth inhibition, active compounds read high
In short: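 Readout: yeast growth inhibition, normalised to vehicle controls, in the wt1 strain exposed to test compounds.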

[8] = NCI Yeast Anticancer Drug Screen. Data for the rad50EPP+ strain (AID 151);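 note: 0% = growth of vehicle-treated control cultures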; details: S. cerevisiae rad50 mutant strain, active compounds read high
In short: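 Strain rad50EPP+; compound exposure; % growth inhibition vs vehicle.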

[9] = NCI Yeast Anticancer Drug Screen. Data for the mgt1 strain (AID 153); details: S. cerevisiae mgt1 mutant growth inhibition, active compounds read high
In short: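 Read-out: yeast growth inhibition vs vehicle control. Strain mgt1, drawn from a panel altered in DNA damage repair or cell cycle control.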

[10] = NCI Yeast Anticancer Drug Screen. Data for the rad50 strain (AID 155);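 note: 0% = growth of vehicle-only cultures of the same strain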; details: S. cerevisiae rad50 strain growth inhibition, active compounds read high
In short: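 Compounds were tested on a yeast strain with an engineered DNA damage repair alteration; the reported value is growth inhibition normalised to vehicle treatment.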

[11] = NCI Yeast Anticancer Drug Screen. Data for the mec2-1 strain (AID 157); details: S. cerevisiae mec2-1 strain, active compounds read high
In short: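 Cells of the genetically defined mec2-1 yeast strain are incubated with test compound. Inhibition of growth is calculated against vehicle-treated controls.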

[12] = NCI Yeast Anticancer Drug Screen. Data for the rad14 strain (AID 159);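 note: 0% = growth of vehicle-treated control cultures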; details: S. cerevisiae rad14 strain growth inhibition, active compounds read high
In short: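 Compound-treated yeast with a defined DNA-repair lesion; growth inhibition normalised to vehicle-treated cultures.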

[13] = NCI Yeast Anticancer Drug Screen. Data for the sgs1 mgt1 strain (AID 161);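 note: 0% = growth of cultures given vehicle only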; details: S. cerevisiae sgs1 mgt1 strain, active compounds read high
In short: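 Mutant yeast exposed to compound; growth scored against vehicle-only wells.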

[14] = NCI Yeast Anticancer Drug Screen. Data for the CLN2oe strain (AID 163);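 note: 0% = growth of vehicle-only control cultures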; details: S. cerevisiae CLN2oe strain, active compounds read high
In short: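 Strain altered in cell-cycle control, incubated with compound; growth compared to solvent-treated controls.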

[15] = NCI Yeast Anticancer Drug Screen. Data for the cln2 rad14 strain (AID 165);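 note: 0% = growth equal to vehicle treated cultures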; details: S. cerevisiae cln2 rad14 strain, active compounds read high
In short: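 The screen exposed genetically defined yeast (cln2 rad14) to test compounds and scored growth inhibition relative to vehicle-treated controls.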

[16] = NCI Yeast Anticancer Drug Screen. Data for the bub3 strain (AID 167); details: S. cerevisiae bub3 mutant strain, active compounds read high
In short: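 Growth of a checkpoint-deficient yeast mutant is measured after compound exposure. Values represent inhibition relative to vehicle.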

[17] = at 5.0 µM (retest, dose inferred, filed as 0.5)
[18] = at 50.0 µM (retest, dose inferred, filed as 5.0)

Measured: growth inhibition

CCOC(=O)c1cnc2cc(C(F)(F)F)ccc2c1N=[N+]=[N-]
active: [1]; at 100.0 µM 93% | [2]; at 100.0 µM 87% | [3]; at 33.0 µM 75% | [3]; at 100.0 µM 94% | [5]; at 100.0 µM 88%
inactive: [1]; at 1.2 µM 2% | [1]; at 3.7 µM 2% | [1]; at 11.0 µM 14% | [1]; at 33.0 µM 59% | [2]; at 1.2 µM 7% | [2]; at 3.7 µM 6% | [2]; at 11.0 µM 15% | [2]; at 33.0 µM 51% | [3]; at 1.2 µM 10% | [3]; at 3.7 µM 12% | [3]; at 11.0 µM 25% | [4]; [17] -4% | [4]; [18] 12% | [4]; at 50.0 µM 59.9% | [5]; at 1.2 µM 15% | [5]; at 3.7 µM 22% | [5]; at 11.0 µM 33% | [5]; at 33.0 µM 58%

O=C1NC(=O)C2C3C=CC(C3)C12 (centres undefined)
inactive: [6]; at 1.2 µM -7% | [6]; at 3.7 µM 0% | [6]; at 11.0 µM -2% | [6]; at 33.0 µM -7% | [6]; at 100.0 µM -7% | [7]; at 1.2 µM -5% | [7]; at 3.7 µM -5% | [7]; at 11.0 µM -7% | [7]; at 33.0 µM -7% | [7]; at 100.0 µM -5% | [8]; at 1.2 µM 2% | [8]; at 3.7 µM 21% | [8]; at 11.0 µM 67% | [9]; at 1.2 µM -1% | [9]; at 3.7 µM 23% | [10]; at 1.2 µM -6% | [10]; at 3.7 µM -4% | [10]; [17] -149% | [10]; at 11.0 µM 5% | [10]; at 33.0 µM 8% | [10]; [18] -66% | [10]; at 50.0 µM 3.3% | [10]; at 100.0 µM 0% | [11]; at 1.2 µM -1% | [11]; at 3.7 µM 0% | [11]; [17] -46% | [11]; at 11.0 µM 1% | [11]; at 33.0 µM 1% | [11]; [18] -42% | [11]; at 50.0 µM -2% | [11]; at 100.0 µM -2% | [12]; at 1.2 µM -1% | [12]; at 3.7 µM 3% | [12]; at 11.0 µM 0% | [12]; at 33.0 µM -2% | [12]; at 100.0 µM -1% | [13]; [17] 31% | [14]; at 1.2 µM -4% | [14]; at 3.7 µM -1% | [14]; at 11.0 µM 0% | [14]; at 33.0 µM -6% | [14]; at 100.0 µM -3% | [15]; [17] -55% | [15]; [18] -54% | [15]; at 50.0 µM -13.2% | [16]; at 1.2 µM -5% | [16]; at 3.7 µM -4% | [16]; [17] -64% | [16]; at 11.0 µM -7% | [16]; at 33.0 µM -8% | [16]; [18] -62% | [16]; at 50.0 µM -3.55% | [16]; at 100.0 µM -5% | [1]; at 1.2 µM -5% | [1]; at 3.7 µM 40% | [2]; at 1.2 µM 1% | [2]; at 3.7 µM 12% | [3]; at 1.2 µM -4% | [3]; at 3.7 µM 63% | [4]; [17] -124% | [4]; [18] -123% | [4]; at 50.0 µM 10.6% | [5]; at 1.2 µM -2% | [5]; at 3.7 µM 0% | [5]; at 11.0 µM 0% | [5]; at 33.0 µM 0% | [5]; at 100.0 µM 1%
active: [8]; at 33.0 µM 91% | [8]; at 100.0 µM 97% | [9]; at 11.0 µM 89% | [9]; at 33.0 µM 96% | [9]; at 100.0 µM 97% | [13]; [18] 93% | [13]; at 50.0 µM 94.3% | [1]; at 11.0 µM 94% | [1]; at 33.0 µM 97% | [1]; at 100.0 µM 98% | [2]; at 11.0 µM 79% | [2]; at 33.0 µM 95% | [2]; at 100.0 µM 97% | [3]; at 11.0 µM 97% | [3]; at 33.0 µM 98% | [3]; at 100.0 µM 98%

O=C1c2cc([N+](=O)[O-])ccc2-c2cccc(F)c21
inactive: [6]; at 1.2 µM 14% | [6]; at 3.7 µM 31% | [6]; at 11.0 µM 57% | [7]; at 1.2 µM -1% | [7]; at 3.7 µM -2% | [7]; at 11.0 µM 8% | [7]; at 33.0 µM 10% | [7]; at 100.0 µM 20% | [8]; at 1.2 µM 9% | [8]; at 3.7 µM 27% | [8]; at 11.0 µM 49% | [8]; at 33.0 µM 69% | [9]; at 1.2 µM 1% | [9]; at 3.7 µM -5% | [9]; at 11.0 µM 12% | [9]; at 33.0 µM 20% | [9]; at 100.0 µM 28% | [10]; at 1.2 µM 12% | [10]; at 3.7 µM 32% | [10]; [17] 7% | [10]; at 11.0 µM 61% | [10]; [18] 60% | [11]; at 1.2 µM 0% | [11]; at 3.7 µM 3% | [11]; [17] 1% | [11]; at 11.0 µM 13% | [11]; at 33.0 µM 23% | [11]; [18] 7% | [11]; at 50.0 µM 59.7% | [11]; at 100.0 µM 41% | [12]; at 1.2 µM 5% | [12]; at 3.7 µM 11% | [12]; at 11.0 µM 26% | [12]; at 33.0 µM 42% | [12]; at 100.0 µM 61% | [13]; [17] 12% | [13]; [18] 41% | [13]; at 50.0 µM 67.3% | [14]; at 1.2 µM -2% | [14]; at 3.7 µM 0% | [14]; at 11.0 µM 6% | [14]; at 33.0 µM 15% | [14]; at 100.0 µM 22% | [15]; [17] 18% | [15]; [18] 30% | [15]; at 50.0 µM 54.9% | [16]; at 1.2 µM -4% | [16]; at 3.7 µM -7% | [16]; [17] 1% | [16]; at 11.0 µM 8% | [16]; at 33.0 µM 16% | [16]; [18] 8% | [16]; at 50.0 µM 33.1% | [16]; at 100.0 µM 25% | [1]; at 1.2 µM -1% | [1]; at 3.7 µM 3% | [1]; at 11.0 µM 4% | [1]; at 33.0 µM 17% | [1]; at 100.0 µM 46% | [2]; at 1.2 µM -3% | [2]; at 3.7 µM 5% | [2]; at 11.0 µM 13% | [2]; at 33.0 µM 22% | [2]; at 100.0 µM 44% | [3]; at 1.2 µM 3% | [3]; at 3.7 µM 10% | [3]; at 11.0 µM 21% | [3]; at 33.0 µM 34% | [3]; at 100.0 µM 52% | [4]; [17] 9% | [4]; [18] 64% | [5]; at 1.2 µM 45%
active: [6]; at 33.0 µM 82% | [6]; at 100.0 µM 87% | [8]; at 100.0 µM 75% | [10]; at 33.0 µM 84% | [10]; at 50.0 µM 91.9% | [10]; at 100.0 µM 83% | [4]; at 50.0 µM 82.5% | [5]; at 3.7 µM 78% | [5]; at 11.0 µM 90% | [5]; at 33.0 µM 93% | [5]; at 100.0 µM 89%
